# High-throughput results as filed in PubChem BioAssay.
# Menin-MLL TR inh: inhibitors of human menin-MLL interaction, mutant MLL peptide | O00255 | Menin + Texas Red MLL mutant peptide, fluorescence polarization | Potency, µM (series often up to 61.6 µM), hits mostly inhibitors | hit rate 0.23% among 270,000; active means well fitted inhibition curve with a large enough effect in the polarisation, with a control signal flat, not every such curve was filed as active; inconclusive means small, poorly fitted or top-dose-only effect, or effect the other way, or a change in a side signal; inactive means no such curve, though single readings can be large or run the other way; the % refers to the polarisation
# MLL CXXC-DNA inh: blocks binding of human MLL CXXC domain to DNA | Potency, µM (series often up to 115 µM), actives largely listed as inhibitors | AID 2662 | MLL-CXXC / FITC-HOXA9 DNA fluorescence polarization | hit rate 0.037% among 290,000; active means well fitted inhibition curve with a large enough effect in the polarisation, with a control signal flat, not every such curve was filed as active; inconclusive means small, poorly fitted or top-dose-only effect, or effect the other way, or a change in a side signal; inactive means no such curve, though single readings can be large or run the other way; the % refers to the polarisation
#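 Steps: dispense CXXC domain solution (7 uM) → pin compounds or unlabeled HOX-A9 DNA control → 5 min ambient → add FLSN-HOX-A9 solution (50 nM) → spin → 30 min ambient → fluorescence polarization. Tris pH 7.5/NaCl/DTT/BSA buffer.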
# TR SRC2 fluor cs: alters Texas Red total fluorescence, flagging assay interference. hit rate 0.29% among 280,000. TRb/SRC2 Texas Red total fluorescence interference. Potency, µM (doses to about 106 µM); active means well fitted curve in either direction with a large enough effect; inconclusive means small, poorly fitted or top-dose-only effect
#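 Human TRb ligand-binding domain at 0.6 uM with 20 nM Texas Red SRC2 peptide in Tris buffer containing 1 uM T3 and 5% DMSO, incubated with compound 5 h at ambient temperature. Total fluorescence (555/632 nm) calculated as parallel + 2 × perpendicular.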
# Menin MLL FP FL: displaces fluorescein MLL peptide from human menin | Fluorescence polarization, fluorescein-MLL peptide displacement from menin | FP activity change, % at 61.4 µM | 290,000 tested, under 10 active | AID 1766; active means well fitted curve in the direction sought with a large enough effect in the polarisation, not every such curve was filed as active; inconclusive means small, poorly fitted or top-dose-only effect, or effect the other way, or a change in a side signal; inactive means no such curve, though single readings can be large or run the other way; the % refers to the polarisation
# TRb SRC2 PPI: disrupts binding of human TR beta to SRC2; Potency, µM (doses to about 106 µM), most hits filed as inhibitors; P10828; AID 1469; TRbeta-SRC2 peptide binding, fluorescence polarization; receptor liganded with 1 µM T3; hit rate 0.065% among 280,000; further: nearly all actives have a fitted effect of over 50% in size
# Target sequence (P10828 whole entry, looked up): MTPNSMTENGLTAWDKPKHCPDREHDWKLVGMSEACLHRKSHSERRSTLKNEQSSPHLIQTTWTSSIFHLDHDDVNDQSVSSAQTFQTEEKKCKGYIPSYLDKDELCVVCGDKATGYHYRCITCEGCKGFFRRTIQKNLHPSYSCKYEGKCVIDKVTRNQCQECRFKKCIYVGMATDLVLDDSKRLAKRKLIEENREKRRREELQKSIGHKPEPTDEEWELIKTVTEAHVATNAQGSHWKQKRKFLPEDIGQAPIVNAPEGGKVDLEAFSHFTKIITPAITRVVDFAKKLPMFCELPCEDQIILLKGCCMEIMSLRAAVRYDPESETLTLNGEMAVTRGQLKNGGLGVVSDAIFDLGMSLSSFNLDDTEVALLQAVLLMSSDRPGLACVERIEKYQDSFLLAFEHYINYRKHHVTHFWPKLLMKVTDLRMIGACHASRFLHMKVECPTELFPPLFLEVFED
#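 Assay buffer: 20 mM Tris-HCl, 100 mM NaCl, 10% glycerol, 1 mM EDTA, 0.01% NP-40, 1 mM DTT, 1 uM T3, 5% DMSO; TRb LBD 0.6 uM, Texas Red SRC2 20 nM; FP after 5 hr.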
# MLL CXXC Fl: disrupts human MLL CXXC domain binding to DNA; hit rate 70% among 200; shares compounds with MLL CXXC-DNA inh; Potency, µM (highest dose often 345 µM), most hits filed as inhibitors; AID 624160; MLL CXXC-DNA binding, fluorescein FP; further: nearly all actives have a fitted effect of over 80% in size
# MLL CXXC TxRed: disrupts human MLL CXXC domain binding to DNA, Texas Red; shares compounds with MLL CXXC-DNA inh; MLL CXXC-DNA binding, Texas Red fluorescence polarization; Potency, µM (doses to about 345 µM), actives largely listed as inhibitors; hit rate 40% among 200; further: nearly all actives have a fitted effect of over 75% in size
# MLL CXXC HTRF: disrupts human MLL CXXC domain binding to DNA by HTRF | shares compounds with MLL CXXC-DNA inh | MLL CXXC-DNA binding, HTRF, biochemical | Potency, µM (highest dose often 172 µM), usual class: inhibitors | hit rate 30% among 210 | AID 624162; further: nearly all actives have a fitted effect of over 80% in size
# Numbers stand for hits; n = inactive; u = inconclusive; x = no result shown; ! = a repeat was not active; [ ] = dose if it differs, or a comment. In the library only some 0.36% were active in any assay of this set; here they are far more common. Unless noted, the call rests on the fitted dose curve; in most records, active means well fitted curve in the direction sought with a large enough effect; inconclusive means small, poorly fitted or top-dose-only effect, or another doubt; inactive means no such curve, though single readings can be large; an effect the other way counts as inactive or inconclusive.
SMILES,Menin-MLL TR inh,MLL CXXC-DNA inh,TR SRC2 fluor cs,Menin MLL FP FL,TRb SRC2 PPI,others
CC(C)c1onc(-c2c(Cl)cccc2Cl)c1COc1ccc(/C=C/c2cccc(C(=O)O)c2)c(Cl)c1,u,x,n,n,u,
O=C(O)C1=CC(=C(c2ccc(O)c(C(=O)O)c2)c2ccc(O)c(C(=O)O)c2)C=CC1=O,n,10µM,u,n,u,MLL CXXC Fl=12.6µM;MLL CXXC TxRed=17.9µM;MLL CXXC HTRF=2.43µM
CCCCCCCCCCCO,x,x,n,x,n,
Cc1ccc(NC(=O)CSc2nnc(C)c(=O)[nH]2)cc1C,n,n,n,n,n,
C=C(C)C(=O)OCC(CC)(COC(=O)C(=C)C)COC(=O)C(=C)C,x,x,n,x,n,
COC(=O)c1c(Oc2ccc(OC)cc2)nnc(-c2ccccc2)c1-c1ccccc1,x,x,794µM[quencher],x,n,
Cc1ccc(-c2ccc(CCC(=O)O)n2C(C)C)cc1,n,n,n,n,n,
Nc1cc(Cl)nc(C(=O)O)c1Cl,x,x,n,x,n,
Cc1cc(C)c(OCC(=O)N(Cc2ccc(N(C)C)cc2)Cc2ccco2)c(C)c1,x,x,u,x,n,
CCn1cc(S(=O)(=O)c2ccc(OC)cc2)c(=O)c2cc(OC)ccc21,n,n,x,n,x,
O=C(Nc1ccc(Cl)cc1)Nc1nnc(CSCc2ccc(Cl)cc2)s1,7.9µM,n,n,n,n,
O=C1OC(/C(=C\Nc2ccc(F)cc2F)[N+](=O)[O-])c2ccccc21 (configuration not stated),n,u,n,n,n,MLL CXXC Fl=n;MLL CXXC TxRed=126µM;MLL CXXC HTRF=n
COC(=O)/C(=N/Nc1ccccc1Cl)Sc1nnc(C(O)c2ccccc2)n1-c1ccccc1 (configuration not stated),n,n,35µM[quencher],n,n,
CC(=O)c1c(O)cc(O)cc1CC(=O)O,x,u,n,x,n,MLL CXXC Fl=142µM;MLL CXXC TxRed=n;MLL CXXC HTRF=n
Cc1ccc(C)c(CN2C(=O)c3ccccc3S(=O)(=O)c3ccc(C(=O)N4CCOCC4)cc32)c1,x,x,2.8µM[quencher],x,n,
Cc1nc2ccccc2c(=O)n1Cc1ccco1,x,n,n,n,n,
Cc1cc(N=Cc2c(O)ccc3ccccc23)no1,n,n,u,n,50µM,
COc1ccc(C2=Nn3c(nnc3-c3ccccc3OC)SC2)cc1OC,11µM,n,n,n,n,
Fc1ccc(-[n+]2nc(Nc3ccccc3)sc2-c2c3ccccc3cc3ccccc23)cc1,u,u,x,n,x,
COC(=O)c1c(Cl)c2n3ccccc3c(C)c(-c3ccccc3)c-2c1C(=O)OC,n,u,n,u,n,
Cc1cccc(-n2c3nc(=O)n(C)c(=O)c-3cc3ccc(Cl)cc32)c1C,x,x,n,x,n,
CCN(CC)c1cc2c(cc1F)c(=O)c(S(=O)(=O)c1ccc(OC)cc1)cn2CC,x,x,50µM[quencher],x,n,
Cc1cc(-c2ccc(N=Nc3ccc4c(S(=O)(=O)O)cc(S(=O)(=O)O)c(N)c4c3O)c(C)c2)ccc1N=Nc1ccc2c(S(=O)(=O)O)cc(S(=O)(=O)O)c(N)c2c1O,u,n,18µM[fluorescent],u,25µM,
CC(C)CC(=O)Nc1ccc2nc(SCC(=O)N3CCOCC3)sc2c1,x,x,1259µM[quencher],x,n,
O=C1C=C(O)c2cccc3cccc1c23,u,u,x,u,x,MLL CXXC Fl=113µM;MLL CXXC TxRed=n;MLL CXXC HTRF=n
SMILES,Menin-MLL TR inh,MLL CXXC-DNA inh,TR SRC2 fluor cs,Menin MLL FP FL,TRb SRC2 PPI,others
CCOC(=O)C1CCN(C(=O)Nc2ccc3nc(-c4ccco4)c(-c4ccco4)nc3c2)CC1,u,u,u,u,n,
CCCCSc1nc2sc3c(c2c(=O)n1-c1ccc(OC)cc1)CCN(C)C3,u,n,x,n,x,
COc1ccc(-c2nnc3n2N=C(c2ccccc2OC)CS3)cc1OC,n,x,n,n,n,
Cc1ccc(Sc2ccc(/C=C3/C(=O)NN(c4ccccc4)C3=O)o2)cc1,x,u,n,n,n,MLL CXXC Fl=7.97µM;MLL CXXC TxRed=n;MLL CXXC HTRF=n
CC(C)COP(=O)(c1ccc(N(C)C)cc1)C(O)c1ccc(N(C)C)cc1 (configuration not stated),u,n,x,n,x,
N#CC1(C#N)C(c2ccccc2)OC23CCCCCC2C1(C#N)C(=N)O3 (configuration not stated),n,50.1µM,n,n,n,MLL CXXC Fl=50.3µM;MLL CXXC TxRed=u;MLL CXXC HTRF=n
Nc1c(S(=O)(=O)O)cc(Nc2ccc(Nc3nc(Cl)nc(Nc4ccc(S(=O)(=O)O)cc4)n3)c(S(=O)(=O)O)c2)c2c1C(=O)c1ccccc1C2=O,u,10µM,22.4µM[quencher],n,n,MLL CXXC Fl=17.9µM;MLL CXXC TxRed=17.9µM;MLL CXXC HTRF=6.11µM
